The text below walks through data of PubChem BioAssay (NCI).

This is part of a sample that, as a whole, favours compounds with a hit. Of some 83,000 tested, about 20% had one in any assay.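 Negative percent growth values reflect cell death: -40 means 40% of the cells present at the start died, and -100 means all died.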 Active and inactive are the calls of the source. Rule for the calls: active = growth percent below 10; inactive = the rest.

The subject of this test is HL-60(TB) leukemia. Put plainly: NCI-60 one-dose screen, 48 h (100 = growth as untreated, 0 = no growth, -100 = all killed). The note with it: 10 µM unless noted.
On to `COc1ccc2c(c1)C(=O)/C(=C/c1ccc(O)cc1)O2`, for which the growth is 59.4% (inactive).
For `C(=N\Nc1nnn(Cc2ccccc2)n1)/c1ccccc1`, the growth was 5.57% (active).
On to `CC[C@]12C=CCN3CC[C@@]4(c5ccc(OC)cc5N(C)[C@H]4[C@@](O)(C(=O)OC)[C@@H]1OC(=O)CCCN1CCOCC1)[C@@H]32`, for which the growth is 97.5% (inactive).
`O=C1NC(=S)NC(=O)C1=Cc1cn(Cc2cn(Cc3cccc4ccccc34)nn2)c2ccccc12`: the growth is 106% (inactive).
For `COc1ccc(-c2nc3ccc(-c4nc5ccc(N6CCN(C)CC6)cc5[nH]4)cc3[nH]2)cc1OC`, the growth was 49.1% (inactive).
As to `NCCOc1ncccc1/C=C1\c2ccccc2-c2ccc(C(F)F)cc21`, the growth was -3.26% (active).
Take `O=C(Nc1ccc2[nH]ncc2c1)c1csc(Nc2ccccc2)n1`: the growth was 9.35% (active).
Take `C/C(Cc1ccccc1)=N\O`: the growth is 13.8% (inactive).
Regarding `Cc1ccccc1-n1nnc(C(=O)Nc2ccc(-c3ccccc3)cn2)c1C`, the growth is 28.8% [50 µM] (inactive).
Consider `CN1CCOCCN(C)Cc2ccc3ccc(cc3c2)CN(C)CCOCCN(C)Cc2ccc3ccc(cc3c2)C1`, for which the growth was 20.7% (inactive).
Then `O=c1cc(-c2ccc(OCc3ccccc3)cc2)oc2c(I)c(OCc3ccccc3)cc(OCc3ccccc3)c12`, with 117% (inactive); and `CC[N+](CC)(CCCC(C)[N+]1(Cc2ccccc2)C(C)=CC=C1C)Cc1ccccc1` (centres undefined), with 37.1% (inactive).
Consider `COc1cc2c(cc1-c1c(C)noc1C)ncc1nc(C3CCC(F)(F)CC3)n([C@@H](C)COC(F)F)c12`, for which the growth was 18% (inactive).
For the compound `Cc1[nH]c(C(=O)Nc2ccc(C(=O)NCCN)cc2OC(C)C)c(Cl)c1Cl`, the growth is -21.3% (active).
